Five compounds from PubChem BioAssay can be followed below.

Activity calls are given as the source filed them.

Experiment [1] in a line: binders of probe aFSTL3 on microarray, primary screen, stem cell growth factor project, biochemical, small-molecule microarray, fluorescence 635/667 (AID 1064).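 Further: measures binding of the biotinylated anti-FSTL3 antibody to printed compounds.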 As to conditions: higher = more signal.
Experiment [2] can be described thus: binders from COS7 lysate, DM2A8 probe, primary screen, torsin A project, cell lysate, small-molecule microarray, fluorescence 635/667 (AID 1065). The following applies: higher = more signal, COS7 lysate expressing mutant human TOR1A.
The nature of experiment [3]: binders of probe aFGF2 on microarray, primary screen, stem cell growth factor project, biochemical, small-molecule microarray, fluorescence 635/667 (AID 1067).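 Further: measures binding of biotinylated aFGF2 protein to printed compounds on slides; z-score merges feature fluorescence and signal-to-noise across triplicate slides.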 As to conditions: higher = more signal.
The nature of experiment [4]: binders of probe aFGF10 on microarray, primary screen, stem cell growth factor project, biochemical, small-molecule microarray, fluorescence 635/667 (AID 1071).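 Further: score merges 667 nm spot intensity and signal to noise from triplicate slides.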 The following applies: higher = more signal.
Experiment [5] has as its target Neurogenic locus notch homolog protein 2 (Homo sapiens) (UniProt Q04721). The experiment in a line: Notch2 binders on small-molecule microarrays, primary screen, biochemical, small-molecule microarray, 635 nm fluorescence, stem cell growth factors (AID 1073). As to conditions: Notch2 binding, higher = more signal.
Experiment [6] concerns the target Pro-neuregulin-1, membrane-bound isoform (Homo sapiens) (UniProt Q02297). The experiment in a line: NRG1 binders on small-molecule microarrays, primary screen, psychiatric disease protein project, biochemical, small-molecule microarray, fluorescence 635/667 (AID 1075).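 Further: score combines 667 nm spot fluorescence with signal to noise.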 As to conditions: NRG1 binding, 635 nm fluorescence, higher = more signal.
In experiment [7] the test system is Neuregulin-1 EGF-like domain. The experiment in a line: binders of neuregulin-1 EGF-like domain, primary screen, biochemical, small-molecule microarray, 635 nm fluorescence (AID 1081).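 Further: binding of the protein to compounds printed on small-molecule microarray slides.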 The following applies: small-molecule microarray binding, higher = more signal.
A short description of experiment [8]: FRG1 promoter luciferase signal modulators, primary screen, FRG1 inhibition for FSHD, cell-based, C2C12 myotubes, firefly/Renilla luciferase, luminescence (AID 1084). As to conditions: higher = more signal, called active from +8 up or from −8 down.
Experiment [9] can be described thus: binders of probe aFST on microarray, primary screen, stem cell growth factor project, biochemical, small-molecule microarray, fluorescence 635/667 (AID 1086).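 Further: score merges 667 nm fluorescence with signal-to-noise of each printed compound spot.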 As to conditions: higher = more signal.
A short description of experiment [10]: binders of probe aHhip on microarray, primary screen, stem cell growth factor project, biochemical, small-molecule microarray, fluorescence 635/667 (AID 1087).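 Further: score merges spot fluorescence at 667nm with spot signal to noise ratio.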 As to conditions: higher = more signal.
In experiment [11] the test system is PRMT1 (protein arginine N-methyltransferase 1). The experiment in a line: PRMT1 binders on small-molecule microarrays, primary screen, biochemical, small-molecule microarray, 635 nm fluorescence (AID 1088).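 Further: binding of Prmt1 protein to compounds spotted on small-molecule microarray slides.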 As to conditions: small-molecule microarray binding, higher = more signal.
The nature of experiment [12]: yeast growth modulation, basal conditions, primary screen, YJM789 clinical isolate, OD600, 24 h (AID 1089).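 Further: growth of clinical yeast isolate S. cerevisiae YJM 789 seeded 1000 cells per well; test concentration not given here.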 As to conditions: S. cerevisiae YJM789 growth, higher = more signal, called active from +8 up or from −8 down.
The nature of experiment [13]: fission yeast growth modulation, primary screen, strain 972, OD600, 24 h, no modulator (AID 1090).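 Further: basal condition with compound alone and no growth modifier present; test concentration not given here.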 As to conditions: S. pombe 972 growth, higher = more signal, called active from +8 up or from −8 down.
Experiment [14] can be described thus: S. cerevisiae growth modulation with rapamycin, primary screen, strain BY4716, OD600, 96 h (AID 1091). Further: test concentration not given here. The following applies: higher = more signal, called active from +8 up or from −8 down.
Experiment [15] deals with Torsin-1A-interacting protein 2 (Homo sapiens) (UniProt Q8NFQ8). In words: LULL1 binders on small-molecule microarray, primary screen, cell lysate, human LULL1 lysate, 635/667 nm fluorescence (AID 1092).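 Further: probe is lysate of COS7 cells overexpressing human LULL1; score merges per-feature 667 nm fluorescence with signal-to-noise.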 The following applies: hLULL1 lysate binding, 635 nm fluorescence, higher = more signal.
Chain of Torsin-1A-interacting protein 2 (Homo sapiens) (Q8NFQ8 whole entry, looked up): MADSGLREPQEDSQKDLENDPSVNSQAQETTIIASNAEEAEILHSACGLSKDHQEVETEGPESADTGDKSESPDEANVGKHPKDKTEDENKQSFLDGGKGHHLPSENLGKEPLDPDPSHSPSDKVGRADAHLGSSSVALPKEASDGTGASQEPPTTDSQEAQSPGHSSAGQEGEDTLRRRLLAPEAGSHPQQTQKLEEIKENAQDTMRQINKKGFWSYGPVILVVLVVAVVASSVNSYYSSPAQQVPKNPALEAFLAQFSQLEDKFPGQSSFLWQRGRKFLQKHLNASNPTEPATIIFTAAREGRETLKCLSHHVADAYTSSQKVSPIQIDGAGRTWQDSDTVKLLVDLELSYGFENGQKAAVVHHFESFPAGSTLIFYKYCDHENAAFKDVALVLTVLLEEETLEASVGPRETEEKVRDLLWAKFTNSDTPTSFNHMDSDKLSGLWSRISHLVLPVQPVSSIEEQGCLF
A short description of experiment [16]: E. coli growth modulation, two-sided OD650, primary screen, E. coli filamentation project, strain DRC41, 24 h (AID 1093).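 Further: MC1000 strain lacking acrAB efflux and sulA so SOS filamentation is blocked; test concentration not given here.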 The following applies: OD650, 24 h, higher = more signal, called active from +8 up or from −8 down.
The nature of experiment [17]: small-molecule microarray binders of probe aLefty2, primary screen, biochemical, biotinylated probe, 635/667 nm fluorescence (AID 1094).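 Further: score merges spot fluorescence near 667 nm with spot signal-to-noise ratio.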 The following applies: higher = more signal.
Experiment [18] relates to Noggin (protein binding on small-molecule microarray). In words: Noggin binders on small-molecule microarray, primary screen, biochemical, 635/667 nm fluorescence (AID 1095).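 Further: score merges 667 nm feature fluorescence with signal to noise over triplicate slides.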 As to conditions: 635 nm fluorescence, higher = more signal.
In experiment [19] the target is Neurogenic locus notch homolog protein 3 (Homo sapiens) (UniProt Q9UM47). The experiment in a line: NOTCH3 binders on small-molecule microarray, primary screen, biochemical, 635/667 nm fluorescence (AID 1096). As to conditions: NOTCH3 binding, 635 nm fluorescence, higher = more signal.
The nature of experiment [20]: small-molecule microarray binders of probe aEGFR, primary screen, biochemical, biotinylated probe, 635/667 nm fluorescence (AID 1097).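 Further: probe is a biotinylated anti-EGFR antibody binding compounds printed on slides; score combines fluorescence near 667 nm and signal to noise of each spot.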 As to conditions: higher = more signal.

Chain of Neurogenic locus notch homolog protein 2 (Homo sapiens) (Q04721 whole entry, looked up, canonical isoform): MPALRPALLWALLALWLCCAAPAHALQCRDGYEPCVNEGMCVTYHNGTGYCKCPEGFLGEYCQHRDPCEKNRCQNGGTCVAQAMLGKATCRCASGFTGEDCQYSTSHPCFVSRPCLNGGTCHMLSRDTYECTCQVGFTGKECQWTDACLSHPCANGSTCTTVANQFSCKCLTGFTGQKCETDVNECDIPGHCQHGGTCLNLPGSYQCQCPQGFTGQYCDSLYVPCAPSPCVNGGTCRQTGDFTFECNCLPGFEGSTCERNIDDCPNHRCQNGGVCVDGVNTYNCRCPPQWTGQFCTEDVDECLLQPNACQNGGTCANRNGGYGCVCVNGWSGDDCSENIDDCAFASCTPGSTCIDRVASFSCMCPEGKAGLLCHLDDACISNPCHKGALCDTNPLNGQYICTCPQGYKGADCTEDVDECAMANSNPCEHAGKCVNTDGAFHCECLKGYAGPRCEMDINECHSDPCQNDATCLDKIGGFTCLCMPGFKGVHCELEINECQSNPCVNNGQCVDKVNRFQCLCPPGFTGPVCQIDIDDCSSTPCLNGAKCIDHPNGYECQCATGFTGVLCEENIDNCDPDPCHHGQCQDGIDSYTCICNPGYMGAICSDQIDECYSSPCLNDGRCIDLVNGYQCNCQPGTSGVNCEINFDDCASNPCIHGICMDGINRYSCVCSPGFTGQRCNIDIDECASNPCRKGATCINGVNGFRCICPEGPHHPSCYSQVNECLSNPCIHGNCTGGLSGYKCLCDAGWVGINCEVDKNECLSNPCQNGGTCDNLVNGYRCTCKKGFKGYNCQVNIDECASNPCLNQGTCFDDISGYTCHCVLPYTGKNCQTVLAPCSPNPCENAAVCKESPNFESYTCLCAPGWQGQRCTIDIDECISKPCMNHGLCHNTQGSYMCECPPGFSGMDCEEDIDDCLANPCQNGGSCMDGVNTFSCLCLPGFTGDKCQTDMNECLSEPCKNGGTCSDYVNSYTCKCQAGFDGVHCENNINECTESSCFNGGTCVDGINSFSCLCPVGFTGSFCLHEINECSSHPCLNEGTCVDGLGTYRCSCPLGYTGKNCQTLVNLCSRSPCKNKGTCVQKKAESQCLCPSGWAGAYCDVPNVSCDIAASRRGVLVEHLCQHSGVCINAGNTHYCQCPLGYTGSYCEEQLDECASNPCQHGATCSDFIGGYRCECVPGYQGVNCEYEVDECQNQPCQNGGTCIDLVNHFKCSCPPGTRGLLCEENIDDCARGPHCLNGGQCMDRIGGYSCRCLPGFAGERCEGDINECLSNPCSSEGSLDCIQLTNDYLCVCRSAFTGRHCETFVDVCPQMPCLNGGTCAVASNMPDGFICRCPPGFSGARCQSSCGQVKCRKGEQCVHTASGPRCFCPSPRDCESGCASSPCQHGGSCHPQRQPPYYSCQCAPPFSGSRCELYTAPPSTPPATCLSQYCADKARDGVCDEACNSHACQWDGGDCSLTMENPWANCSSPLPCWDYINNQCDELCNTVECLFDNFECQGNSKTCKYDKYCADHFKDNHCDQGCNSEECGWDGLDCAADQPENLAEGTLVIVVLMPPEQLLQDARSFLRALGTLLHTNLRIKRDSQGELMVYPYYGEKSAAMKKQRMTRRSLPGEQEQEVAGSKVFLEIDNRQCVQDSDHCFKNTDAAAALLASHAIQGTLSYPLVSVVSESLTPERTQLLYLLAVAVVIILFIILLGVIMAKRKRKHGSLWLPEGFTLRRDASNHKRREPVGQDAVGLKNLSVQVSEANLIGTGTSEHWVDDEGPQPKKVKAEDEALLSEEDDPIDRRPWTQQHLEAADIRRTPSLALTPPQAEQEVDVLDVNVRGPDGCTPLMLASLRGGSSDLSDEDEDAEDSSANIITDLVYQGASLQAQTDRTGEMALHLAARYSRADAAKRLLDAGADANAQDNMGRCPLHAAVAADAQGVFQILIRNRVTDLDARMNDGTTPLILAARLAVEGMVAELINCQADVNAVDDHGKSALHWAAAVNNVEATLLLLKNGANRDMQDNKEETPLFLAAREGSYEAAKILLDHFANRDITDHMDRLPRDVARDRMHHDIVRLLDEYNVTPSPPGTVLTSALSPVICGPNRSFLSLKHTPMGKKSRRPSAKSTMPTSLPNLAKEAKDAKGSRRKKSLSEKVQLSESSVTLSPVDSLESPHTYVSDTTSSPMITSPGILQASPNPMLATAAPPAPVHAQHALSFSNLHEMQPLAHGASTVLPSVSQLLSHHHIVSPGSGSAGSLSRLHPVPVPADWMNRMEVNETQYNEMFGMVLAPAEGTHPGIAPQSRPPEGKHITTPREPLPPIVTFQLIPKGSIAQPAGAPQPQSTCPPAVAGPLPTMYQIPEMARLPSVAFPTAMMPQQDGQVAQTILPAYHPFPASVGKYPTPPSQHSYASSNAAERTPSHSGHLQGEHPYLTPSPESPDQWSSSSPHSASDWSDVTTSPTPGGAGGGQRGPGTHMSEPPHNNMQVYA
Chain of Pro-neuregulin-1, membrane-bound isoform (Homo sapiens) (Q02297 whole entry, looked up, the tested form may be a part, canonical isoform): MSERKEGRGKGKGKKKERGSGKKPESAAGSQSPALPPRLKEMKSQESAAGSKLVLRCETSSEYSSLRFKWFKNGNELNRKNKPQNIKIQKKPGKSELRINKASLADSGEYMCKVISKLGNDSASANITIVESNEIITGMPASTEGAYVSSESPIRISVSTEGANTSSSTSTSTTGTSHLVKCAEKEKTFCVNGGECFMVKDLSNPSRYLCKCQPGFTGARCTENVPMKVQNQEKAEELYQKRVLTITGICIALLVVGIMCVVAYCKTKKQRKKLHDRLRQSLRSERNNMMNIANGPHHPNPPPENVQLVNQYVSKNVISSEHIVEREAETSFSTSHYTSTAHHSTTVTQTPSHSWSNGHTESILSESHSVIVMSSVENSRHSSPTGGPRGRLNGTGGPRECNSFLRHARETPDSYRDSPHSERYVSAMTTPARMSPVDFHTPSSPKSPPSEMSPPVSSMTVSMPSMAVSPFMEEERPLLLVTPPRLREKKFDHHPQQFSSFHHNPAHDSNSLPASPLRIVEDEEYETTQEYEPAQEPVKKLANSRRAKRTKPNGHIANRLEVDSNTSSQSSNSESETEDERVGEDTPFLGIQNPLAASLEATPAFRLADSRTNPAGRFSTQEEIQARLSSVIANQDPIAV

Turning to `CC(C)(C)N1CC=CC23O[C@@H]4C=CCCOC(=O)C4[C@H]2C(=O)N(CCCO)[C@@H]3C1=O` (stereo not given in full), the composite z-score is 0.248 in [1]; -0.527 in experiment [2]; -0.181 in [3]; -0.642 in experiment [4]; -1.5 in experiment [5]; -0.509 in experiment [6]. Moreover, the composite z-score was -0.174 in experiment [7]; -0.383 in experiment [9]; -0.0994 in experiment [10]; -1.49 in [11]; -1.09 in experiment [15]; -0.195 in experiment [17]. Besides, the results for the composite z-score in experiment [18], in experiment [19] and in experiment [20] were -0.399, -1.7 and -0.268, respectively. Further, the z-score in [8] was 0.489 (inactive); in [12], 0.0588 (inactive); in experiment [13], -0.37 (inactive); in [14], -0.199 (inactive); in experiment [16], 1.04 (inactive).
Consider `COCCCNC(=O)[C@]1(CCS(=O)(=O)c2ccccc2)N=C(c2ccc(OCCCO)cc2)O[C@@H]1c1ccccc1`, for which the composite z-score in experiment [1] was -0.0225; in [2] it was 1.05; in [3], 0.124; in experiment [4], 0.786; in experiment [5], 1.57; in [6], 2.12. Besides, the composite z-score in experiment [7] was 1.22; in experiment [9], 1.26; in experiment [10], -0.166; in [11], 1.54; in experiment [15], 3.74; in [17], 0.255. Also, the composite z-score in experiment [18] worked out at 0.712; in [19], 1.11; in [20], 0.141. Further, the z-score in experiment [8] was -1.91 (inactive); in experiment [12], -0.575 (inactive); in experiment [13] it was 0.127 (inactive); in [14] it was 0.0389 (inactive); in experiment [16], 0.697 (inactive).
In the case of `COCCOC(=O)N1C(=O)[C@@]2(c3cc(C#CCCO)ccc31)[C@H](C(=O)N1CCc3cc(OC)c(OC)cc3C1)[C@H]1C(=O)O[C@H](c3ccccc3)[C@H](c3ccccc3)N1[C@@H]2c1ccc(OCCO)cc1`, the composite z-score is -0.392 in experiment [1]; 0.282 in [2]; -0.0867 in [3]; 0.501 in [4]; 0.467 in experiment [5]; 0.007 in experiment [6]. Besides, the composite z-score in experiment [7] was 1.16; in experiment [9], 0.242; in [10], -0.216; in experiment [11] it was 1.55; in [15] it was 2.59; in [17] it was -0.104. The results for the composite z-score in experiment [18], in experiment [19] and in experiment [20] were 1.12, 1.07 and -0.0859, respectively. The z-score in experiment [8] is -0.561 (inactive); in [12], -1.17 (inactive); in [13], -0.581 (inactive); in [14] it was 2.59 (inactive); in experiment [16] it was 1.26 (inactive).
For the compound `COCCCNC(=O)[C@@]1(Cc2ccccc2N=[N+]=[N-])N=C(c2ccc(OCCCO)cc2)O[C@H]1c1ccccc1CN=[N+]=[N-]`, the composite z-score in experiment [1] was determined as 0.377; in [2], 0.556; in [3] it was 0.185; in experiment [4], 1.07; in experiment [5], 1.47; in experiment [6] it was 1.78. The composite z-score in experiment [7] is 1.26; in [9] it was 0.893; in [10], -0.192; in experiment [11] it was 1.56; in experiment [15] it was 3.49; in experiment [17], 0.235. Further, the composite z-score is -0.0194 in experiment [18], 1.07 in experiment [19] and 0.43 in [20]. The z-score in experiment [8] is -0.344 (inactive); in [12], -0.873 (inactive); in experiment [13] it was 0.553 (inactive); in experiment [14], 6.93 (inactive); in [16], 1.04 (inactive).
For the compound `CC(C)NC(=O)[C@@H]1c2ccccc2C(=O)N(Cc2cc(C(F)(F)F)cc(C(F)(F)F)c2)[C@H]1c1ccc(CO)cc1`, the composite z-score in [1] is 0.27; in experiment [2], 0.255; in [3] it was 0.0032; in [4], -0.0264; in [5] it was 0.805; in experiment [6], 0.104. The composite z-score was 0.663 in experiment [7]; 0.619 in experiment [9]; 0.0596 in [10]; 1.46 in experiment [11]; 2.4 in experiment [15]; -0.0107 in experiment [17]. Moreover, the figures for the composite z-score in experiment [18], in experiment [19] and in experiment [20] were 0.598, 1.04 and -0.0248, respectively. In addition, the z-score in experiment [8] is 0.306 (inactive); in [12] it was -0.245 (inactive); in experiment [13] it was -0.593 (inactive); in experiment [14], -0.517 (inactive); in [16], -0.216 (inactive).
